Shown are actives, neighbours in structure and some others; about 2% of the full set was active somewhere.
PrPC surface inh – reduces human prion protein on the cell surface | cell surface PrPC, TR-FRET read-out | 370,000 tested, 0.43% active | P04156 | inhibition, % at 13.8 µM; in the data active means inhibition above about 24%; further: 0% = median of the test wells and 100% = reference compound wells
Yp Topo-I inh – blocks Yersinia pestis topoisomerase I activity; Y. pestis Topo-I cleavage product accumulation, plate reader; activity, % at 10 µM; 360,000 tested, 0.064% active; in the data active means activity above about 50%, passing the limit was not always enough
CCHF vOTU inh – blocks the CCHF virus ovarian tumor domain protease; CCHFV vOTU protease, Pep-AMC fluorescence; inhibition, % at 11.5 µM; 370,000 tested, 0.55% active; in the data active means inhibition above about 30%; further: 0% = vehicle wells with enzyme and 100% = no enzyme wells
BJeLR viability – BJeLR cell viability loss; 300,000 tested, 0.17% active; inhibition, % (test concentration not listed); BJeLR (HRASV12) viability, CellTiter-Glo ATP luminescence, 48 h; in the data active means inhibition above about 50%
PrP UTR inh – suppresses PrP 5' UTR mRNA reporter expression; AID 488862; cell-based PrP 5' UTR mRNA reporter, plate reader; inhibition, % (no concentration beside the values); 340,000 tested, 0.35% active; in the data active means inhibition above about 52%; further: 0 = median of the neutral control wells
PfHsp40 yeast – rescue of PfHsp40-mediated yeast toxicity. S. cerevisiae expressing PfHsp40, growth rescue, ATP luminescence. growth rescue, % at 12.5 µM. 340,000 tested, 0.68% active. AID 504582; in the data active means growth rescue above about 28%, passing the limit was not always enough;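 further: yeast W303a lacking pdr1 and pdr3 grown in galactose medium; growth measured after three days at 30 °C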
* marks the source's active call; other numbers are inactive results; · = no result given.

SMILES	PrPC surface inh	Yp Topo-I inh	CCHF vOTU inh	BJeLR viability	PrP UTR inh	PfHsp40 yeast
Oc1ccccc1C=NN1CCN(Cc2ccccc2)CC1	7	·	3	·	·	·
O=C(c1ccc([N+](=O)[O-])o1)N1CCN(Cc2ccccc2)CC1	-14	-2	-2	-7	-1	-1
O=C(/C=C/NCc1cccnc1)c1ccc(-c2ccccc2)cc1	-3	-8	6	-11	-10	114*
COCCCNC(=O)C[C@H]1C[C@@]2(C(=O)OC)C(=C[C@H](C(C)C)O[C@@H]2C2CC2)N(Cc2cccc3ccccc23)C1=O	-8	·	3	·	·	·
O=c1[nH]c(-c2ccccc2)cn1C1CCN(Cc2ccc(-c3nc4ccc(Br)cc4nc3-c3ccccc3)cc2)CC1	31*	·	12	·	·	·
O=C(NC1CCCCC1)N(Cc1nc2ccccc2c(=O)[nH]1)C1CCCCC1	4	5	7	-1	-1	0
CC(C)(C)C1CCc2nc(NC(=O)Cc3cn4ccsc4n3)sc2C1 (stereo not drawn)	10	62*	21	3	-45	1
COCCCNC(=O)CSc1nnc(-c2ccncc2)n1-c1ccc(OC)cc1	3	·	-1	·	·	·
Clc1ccc(-c2n[nH]c3c2CCCC3)cc1	-6	7	13	-6	-41	-1
COC(=O)[C@]12C[C@H](CC(=O)N3CCN(C(=O)C4CC4)CC3)C(=O)N(Cc3cccc4ccccc34)C1=C[C@H](COCc1ccccc1)O[C@@H]2C	2	·	15	·	·	·
COC(=O)/C=C/c1ccccc1S(=O)(=O)N(Cc1ccccc1)Cc1ccco1	4	57*	-3	18	-22	0
O=C(N/N=C/c1c(O)n(Cc2ccccc2)c(=O)c2ccccc12)c1cccnc1	-1	-1	4	15	0	431*
Cc1cccc(C)c1NC(=O)COC(=O)c1ccc([N+](=O)[O-])o1	-20	-5	23	3	-16	32*
Cc1ccccc1CN(C)CCS(=O)(=O)c1cc(Cl)ccc1Cl	7	48	1	-4	-34	61*
O=[N+]([O-])c1cc(Cc2ccccc2)cc(C=Nc2ccc(N3CCOCC3)cc2)c1O	·	-3	·	-5	-15	274*
CC1=CC2C3C(=O)N(c4ccccc4)C(=O)C3C1C(=O)C2(O)C(C)C (stereo not drawn)	0	·	-6	·	·	·
Cc1c(NS(=O)(=O)c2ccc(Br)cc2)c(=O)n(-c2ccccc2)n1C	-3	3	5	-4	-9	1
O=C(NCCn1ccc2ccccc21)C1CCCCC1	5	-8	0	7	-30	0
Cc1ccc(CSc2nnc(-c3ccncc3)n2CC2CCCO2)cc1 (stereo not drawn)	5	-1	12	3	-28	54*
O=C(NN1C(=O)C2C3C=CC(C4CC34)C2C1=O)c1ccc(Cl)c(Cl)c1 (stereo not drawn)	0	9	-2	3	-25	13
CN1CCN(C(=O)c2cc(COc3c(F)cccc3F)on2)CC1c1ccccc1 (stereo not drawn)	-11	10	12	-5	-16	80*
COc1cc2c(c(OC)c1)C(=O)O[C@H](C)C[C@@H]1O[C@H]1CCCCC(=O)C2	0	·	-3	·	·	·
OCCCNc1nc(-c2ccc(Cl)cc2)nnc1-c1ccc(Br)cc1	7	10	6	3	-21	28*
CCOC(=O)C1SC2(C(F)F)CC1(O)c1c(c(OC)c3occc3c1OC)O2 (stereo not drawn)	1	8	-5	1	-22	38*
O=C(N/N=C/c1sc(N2CCOCC2)nc1-c1ccccc1)c1ccccc1O	-7	-6	8	-14	-9	238*
SMILES	PrPC surface inh	Yp Topo-I inh	CCHF vOTU inh	BJeLR viability	PrP UTR inh	PfHsp40 yeast
COc1ccc(CN2C(=O)[C@]3(NCCc4c3[nH]c3ccc(OC)cc43)c3cc(Br)ccc32)cc1	3	·	9	·	·	·
CC(C)(O)CCCC(C)(O)c1ccc(C(=O)O)cc1O (stereo not drawn)	-1	10	-2	-6	-5	55*
COc1ccccc1CCC[C@@H](CCS(=O)(=O)C(C)C)CC1CCCCC1	-3	·	8	·	·	·
CC(=NNC(=S)N1CCN(c2ccccn2)CC1)c1ccccn1	-10	8	-2	·	-15	0
O=C(N/N=C/c1c(O)n(-c2ccccc2Cl)c(=O)c2ccccc12)c1cccnc1	-2	2	-19	8	0	98*
CC(C)C(=O)NC(c1cccs1)c1cc([N+](=O)[O-])c2cccnc2c1O (stereo not drawn)	·	-9	·	0	-13	1
O=C(CCSc1nnc(-c2ccncc2)o1)Nc1cccc(Cl)c1	0	-12	-6	0	-16	0
Cc1ccc(S(=O)(=O)N2[C@@H](c3ccc(Cl)cc3)C(C(=O)O)=CC[C@H]2c2ccc(C(C)C)cc2)cc1	1	6	27	·	-1	6
CC(C)CCNC(=S)Nc1ccc([N+](=O)[O-])cc1	-2	-3	8	-12	-25	128*
CCOC(=O)C1=C(C(=O)OCC)C2N(Cc3ccc(Br)cc3)c3ccccc3[C@@]23C[C@@H](C(=O)OC)N(S(=O)(=O)c2ccc(Br)cc2)C3=N1 (stereo partly drawn)	-1	·	0	·	·	·
COc1ccc(S(=O)(=O)N(C(=O)c2ccncc2)c2ccc(OC(=O)c3ccncc3)cc2)cc1	6	-9	-3	4	-23	515*
O=C(NC1CCCCN(Cc2cccc(Cl)c2)C1=O)c1ccc(F)c(F)c1 (stereo not drawn)	-1	·	3	·	·	·
c1ccc(-c2nc3ccccc3[nH]2)cc1	3	19	-3	6	-43	-1
CC(C)[C@H]1Cn2nnc(-c3ccccc3)c2Cn2c3ccccc3c(=O)n21	14	·	-1	·	·	·
O=C(Nc1ccc2c(c1)CCC2)c1cc2ccccc2o1	2	10	4	-3	-137	132*
CCCCCCc1ccc(NC(=O)[C@@H]2CC=C[C@@H]3CCN(Cc4ccccc4)C(=O)[C@@H]32)cc1	0	·	·	·	·	·
CCN(CC)c1ccc(NC(=O)c2cnn(CC)c2)cc1	-1	-7	10	0	-30	0
COC1=C/C(=C/c2c(N)n3nc(CC(=O)N4CCCC4)sc3nc2=O)C=CC1=O	10	0	22	6	-38	0
Cc1ccc(C)c(S(=O)(=O)N2CCN(Cc3ccc(O)c4ncccc34)CC2)c1	8	29	4	16	27	323*
COc1ccc(N(C)S(=O)(=O)c2cccc(C(=O)Nc3nnc(C)s3)c2)cc1	-4	4	17	·	-26	-1
COc1ccc(N(C(=O)c2ccncc2)S(=O)(=O)c2ccc(OC)c(OC)c2)cc1	-6	5	7	7	-22	1
CCOC(=O)c1sc(N2C(=O)C(O)=C(C(=O)c3ccc(C)o3)C2c2ccc(OC)c(OC)c2)nc1C (stereo not drawn)	4	11	5	3	-16	42*
FC(F)(F)c1cccc(N2CCc3cn[nH]c32)c1	9	-2	1	7	-45	292*

Source: PubChem (several laboratories)
